A selection: hits, their analogues and other compounds. The true share with any hit is near 3.6%.
NTMT1 inh – inhibitors of human N-terminal methyltransferase NTMT1; Q9BV86; NTMT1 MTase-Glo SAH luminescence, purified enzyme; Potency, µM (doses to about 114 µM), actives largely listed as inhibitors; actives 2.5% (n = 59,000); also: nearly all actives have a fitted effect of over 65% in size
Target sequence (Q9BV86 whole entry, looked up): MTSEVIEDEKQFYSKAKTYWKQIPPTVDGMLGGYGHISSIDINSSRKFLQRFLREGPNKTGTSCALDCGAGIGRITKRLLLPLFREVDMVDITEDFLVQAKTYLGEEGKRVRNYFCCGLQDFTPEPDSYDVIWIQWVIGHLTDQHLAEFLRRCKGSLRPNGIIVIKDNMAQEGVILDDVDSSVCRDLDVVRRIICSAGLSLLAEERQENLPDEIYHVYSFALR
GPR32 ag – agonists of human resolvin D1 receptor DRV1 (GPR32); O75388; CHO-K1 GPR32 beta-arrestin PathHunter luminescence, 90 min; zero percent set by DMSO-only wells; activation, % at 76.9 µM; actives 2.5% (n = 48,000); AID 1346428;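 active = activation of at least 60% and not above a set upper limit, about 1 call in 100 departs from these limits; inconclusive = activation of 40% to 60%, or above that upper limit; inactive = activation under 40%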
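Agonism was scored as beta-arrestin recruitment to ProLink-fused GPR32 in stably transfected CHO-K1 cells, giving a chemiluminescent beta-Gal signal; compounds were incubated 90 min at 37 °C.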
B2AR arrestin ag – beta-arrestin recruitment by human beta2-adrenergic receptor ligands | HTLA Tango cells, beta-arrestin recruitment, luciferase luminescence, 18 h | AID 1347077 | Potency, µM (titrated, usually from 46.1 µM), most hits filed as activators | 44,000 tested, under 10 active
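Ligand-induced beta-arrestin recruitment to recombinant beta2-AR is measured via a tTA-driven luciferase reporter in Tango cells after 18 hr compound exposure at 37 degrees C. Concentrations span up to 46 microM.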
GALK inh – inhibitors of human galactokinase (GALK). P51570. recombinant GALK, Kinase-Glo ATP luminescence, 1 h. Potency, µM (doses to about 57.5 µM), actives largely listed as inhibitors. 44,000 tested, under 10 active
Target sequence (P51570 whole entry, looked up): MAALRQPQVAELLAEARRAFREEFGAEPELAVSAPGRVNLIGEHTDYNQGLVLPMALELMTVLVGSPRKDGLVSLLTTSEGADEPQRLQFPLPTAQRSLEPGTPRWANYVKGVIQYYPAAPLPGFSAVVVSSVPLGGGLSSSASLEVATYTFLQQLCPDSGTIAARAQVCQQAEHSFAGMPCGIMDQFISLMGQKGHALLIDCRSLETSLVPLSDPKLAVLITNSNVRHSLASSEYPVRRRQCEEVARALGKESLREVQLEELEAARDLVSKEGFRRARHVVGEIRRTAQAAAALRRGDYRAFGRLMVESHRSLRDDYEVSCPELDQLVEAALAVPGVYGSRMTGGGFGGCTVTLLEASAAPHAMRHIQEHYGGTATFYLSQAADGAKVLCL
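Reactions with and without enzyme served as controls. GALK at 5 nM phosphorylates 100 uM galactose using 35 uM ATP (HEPES pH 8.0, Mg2+) for 1 h at RT, with luminescence read 10 min after adding Kinase-Glo Plus.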
GALC G270D act – enhancers of human galactocerebrosidase G270D mutant activity in cells; actives 0.1% (n = 45,000); AID 1159614; Potency, µM (highest dose often 57.5 µM), actives largely listed as activators; 145M-Twi-hGALC-G270D cells (Twitcher mouse brain line with human GALC G270D), HMU-beta-Gal fluorescence, 48 h; also: nearly all actives have a fitted effect of over 65% in size
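Fluorogenic HMU-b-Gal hydrolysis (0.1 mM final, pH 5.2 citrate-phosphate with 1 mg/mL sodium taurocholate; carbonate stop buffer) measures mutant GALC activity after compound treatment of live 145M-Twi Twitcher brain cells stably carrying human GALC-G270D, with wild-type GALC line alongside; activation sought.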
Each line names hits and unclear results; the compound was inactive in the other large screens. Unless noted, calls follow the shape of the dose curve; as a rule, active = well fitted curve in the direction sought with a large enough effect; inconclusive = small, poorly fitted or top-dose-only effect, or another doubt; inactive = no such curve, though single readings can be large; an effect the other way counts as inactive or inconclusive.

COc1ccc(CNC(=O)c2cnn(-c3ccc(F)cc3)c2-n2cccc2)cc1	none
O=S(=O)(Nc1ccc(F)cc1F)c1ccc(-n2cccn2)cc1	GPR32 ag 74.7
COc1ccc2c(CNCCc3ccco3)c(C(=O)O)n(Cc3ccc(C)cc3)c2c1	GPR32 ag 89.4
CC(C)(C)OC(=O)N1CCN(c2ccc(NCc3ccc(-c4ccc(C#N)cc4)nc3)cc2)CC1	none (no result: GPR32 ag, B2AR arrestin ag, GALK inh, GALC G270D act)
COc1ccc(-c2nc(Nc3ccc(F)c(F)c3)c3ccccc3n2)cc1	none (no result: GPR32 ag, B2AR arrestin ag, GALK inh, GALC G270D act)
Oc1cc(O)cc(/C=C/c2ccc(O)c(O)c2)c1	NTMT1 inh 35µM (no result: B2AR arrestin ag, GALK inh, GALC G270D act)
O=C([C@H](Cc1ccc(O[S+](=O)([O-])c2cccc3cccnc23)cc1)N[S+](=O)([O-])c1ccccn1)N1CCN(c2ccccc2)CC1	none (no result: GPR32 ag, B2AR arrestin ag, GALK inh, GALC G270D act)
CCC1=C[C@@H]2CN(C1)Cc1c([nH]c3ccccc13)[C@@](C(=O)OC)(c1cc3c(cc1OC)N(C)[C@@H]1[C@@](O)(C(=O)OC)[C@H](OC(C)=O)[C@]4(CC)C=CCN5CC[C@]31[C@@H]54)C2	NTMT1 inh 17µM (no result: GPR32 ag, B2AR arrestin ag, GALK inh, GALC G270D act)
O=C(Nc1cccc(C(F)(F)F)c1)Nc1ccc(Br)cc1-c1nn[nH]n1	none (no result: GPR32 ag, B2AR arrestin ag, GALK inh, GALC G270D act)
Cc1ccc(NC(=O)c2ccc(C)c(S(=O)(=O)N3CCCCCC3)c2)cc1	none
O=C(COc1cccc(Cl)c1)N1CCC(c2nc3ccccc3s2)CC1	GPR32 ag 72
O=C(O)CN1C(=O)N/C(=C\c2cccn2-c2ccc(P(=O)(O)O)cc2)C1=O	none (no result: GPR32 ag, B2AR arrestin ag, GALK inh, GALC G270D act)
Cc1ccc(-c2ccc(=O)n(CC(=O)N(C)C(C)C(C)C)n2)cc1 (stereo not given)	none (no result: GPR32 ag, B2AR arrestin ag, GALK inh, GALC G270D act)
CC1COC2(OC3CC4C5CC(O[C@@H]6O[C@H](C)[C@@H](O[C@@H]7O[C@@H](C)[C@H](O)[C@@H](O)[C@H]7O)[C@H](O)[C@H]6O)C6CC(O)CCC6(C)C5CCC4(C)C3C2C)C(O)C1 (stereo not given in full)	none (no result: GPR32 ag, B2AR arrestin ag, GALK inh, GALC G270D act)
Cc1ccc(NS(=O)(=O)c2ccc(-n3cccn3)cc2)cc1Cl	GPR32 ag 73.2
CCCCCCCCCCCCCC#CC(=O)[C@@H]1COC(C)(C)N1C(=O)OC(C)(C)C	none (no result: GPR32 ag, B2AR arrestin ag, GALK inh, GALC G270D act)
COc1ccc(C(=O)c2sc3nc(-c4ccc(F)cc4)ccc3c2N)cc1	GPR32 ag 98
NC1(c2ccc(NC(=O)c3ccnc(-c4cc(C(=O)O)ccn4)c3)cc2)CC1	none (no result: GPR32 ag, B2AR arrestin ag, GALK inh, GALC G270D act)
COc1ccccc1S(=O)(=O)Cc1ccc(C(=O)NCc2ccc(Cl)cc2)o1	GPR32 ag 98
COc1ccc(OCC(=O)N2CCC(c3nc4ccccc4s3)CC2)cc1	none
Cc1ccc(-c2ccc(CCC(=O)O)n2-c2cccc(O)c2)cc1	NTMT1 inh 79µM
Cc1cc(C)c2c(c1)[C@@H](N(Cc1cc(C(F)(F)F)cc(C(F)(F)F)c1)c1nnn(C)n1)CCCN2CC1CCC(C(=O)O)CC1 (stereo not given in full)	none (no result: GPR32 ag, B2AR arrestin ag, GALK inh, GALC G270D act)
CCCCC1C(=O)N(c2ccccc2)N(c2ccc(O)cc2)C1=O (stereo not given)	NTMT1 inh inconclusive, GPR32 ag 109 (no result: B2AR arrestin ag, GALK inh)
Cc1cccc(CNc2ncnc3ccc(-c4cccc(Cl)c4)cc23)c1	none (no result: GPR32 ag, B2AR arrestin ag, GALK inh, GALC G270D act)
Cc1nc(-c2ccc(S(=O)(=O)N3CCN(c4cc(Cl)ccc4C)CC3)cc2)co1	none
Nc1nc(Nc2ccc3c(c2)CCC(N2CCCC2)CC3)nn1-c1cc2c(nn1)-c1ccccc1CCC2 (stereo not given)	NTMT1 inh 39.8µM (no result: GPR32 ag, B2AR arrestin ag, GALK inh, GALC G270D act)
CCC(=O)N1CCc2cc(S(=O)(=O)CCC(=O)Nc3ccc(OC(F)(F)F)cc3)ccc21	GPR32 ag 65
COc1ccc(CNC(=O)c2ccc(CS(=O)(=O)c3ccccc3OC)o2)cc1	none
Cc1cc(C)cc(NS(=O)(=O)c2ccc(-n3cccn3)cc2)c1	none
CC(NC(=O)CCCn1c(=O)c2cccn2c2cccnc21)c1ccccc1 (stereo not given)	NTMT1 inh 89µM
O=C(O)[C@H]1CCCC[C@H]1C(=O)N1CCc2ccccc2[C@H]1CN1C(=O)c2ccccc2C1=O	none (no result: GPR32 ag, B2AR arrestin ag, GALK inh, GALC G270D act)
CN1CCc2nc3sc(C(=O)Nc4c(F)cccc4F)c(N)c3cc2C1	none
Cc1ccccc1Nc1c(-c2ccc(Cl)s2)nc2cccc(C)n12	GPR32 ag 61
CCOC(=O)c1nc(NCc2ccc(Cl)cc2)c2c(C)noc2n1	GPR32 ag 65
CC(=O)c1ccc(N2CCN(C(=O)CCC(=O)Nc3ccc4nc(N5CCCCC5)cc(C)c4c3)CC2)cc1	NTMT1 inh inconclusive
CCCCN(CC)c1nc(C)nc2c1c(C)cn2-c1c(C)cc(C)cc1C	none (no result: GPR32 ag, B2AR arrestin ag, GALK inh, GALC G270D act)
Cc1ccc(-c2ccc(=O)n(CC(=O)NCCc3ccccn3)n2)cc1	none (no result: GPR32 ag, B2AR arrestin ag, GALK inh, GALC G270D act)
CCC12CCCN3CCc4c(n(c5ccccc45)C(O)C1)C32 (stereo not given)	none (no result: GPR32 ag, B2AR arrestin ag, GALK inh, GALC G270D act)

Bioassay records: PubChem BioAssay, National Center for Advancing Translational Sciences (NCATS)
